Data on 15 compounds can be found in PubChem BioAssay (NCI).

This is part of a sample that, as a whole, favours compounds with a hit. Of some 83,000 tested, about 20% had one in any assay.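 Single-concentration screen, 48 h exposure, 96-well plates. Endpoint: percent growth. Below 10 = active.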 Values without a mark were called inactive. Activity calls are given as the source filed them.

Some test systems named below: HCT-15 colon; HT29 colon; SNB-19 CNS; U251 CNS; PC-3 prostate; SK-MEL-5 melanoma; UACC-62 melanoma; SK-MEL-28 melanoma; LOX IMVI melanoma; SNB-75 CNS.
Common to all, as to assay: NCI-60 one-dose screen, 48 h (100 = growth as untreated, 0 = no growth, -100 = all killed)
Common to all, as to settings: 10 µM unless noted

As to `C/C(Cc1ccc(Cl)cc1)=C(\c1ccc(OCCN2CCCCCC2)cc1)c1ccc(OC(=O)Cc2ccccc2)cc1`, the growth in the experiment on HCT-15 colon was 32.6%; with HT29 colon, 9.8% (active); in the experiment on SNB-19 CNS it was 74.4%; in the experiment on U251 CNS, 42.5%; in the experiment with PC-3 prostate, 54.2%; in the experiment with SK-MEL-5 melanoma, 84.1%. For the same compound, the growth in the experiment on UACC-62 melanoma is 75.1%; with SK-MEL-28 melanoma it was 71.3%.

Turning to `COc1cccc(-c2nc3sccn3c2-c2ccnc(NCCCNS(=O)(=O)c3ccc(Cl)cc3)c2)c1`, the growth in the experiment with HCT-15 colon is 37.8%; in the experiment with HT29 colon, 42.6%; with SNB-19 CNS, 69.4%; in the experiment with U251 CNS it was 63.5%; in the experiment on PC-3 prostate, 26.2%; in the experiment on SK-MEL-5 melanoma, 1.31% (active). Moreover, the results for the growth in the experiment on UACC-62 melanoma, in the experiment with LOX IMVI melanoma and with SK-MEL-28 melanoma were 6.77% (active), 39.2% and 69.6%, respectively.

In the case of `COc1cccc(-c2cn3c(ccc4ccccc43)n2)c1`, the growth with HCT-15 colon is 21.9%; in the experiment on HT29 colon, 20.1%; in the experiment on SNB-19 CNS it was 38.3%; in the experiment with U251 CNS it was 38.4%; with PC-3 prostate, 34.8%; with SK-MEL-5 melanoma, 9.42% (active). Besides, the growth with UACC-62 melanoma is 34.4%; with LOX IMVI melanoma, 31.6%; with SK-MEL-28 melanoma it was 60%.

Turning to `C=C1CC2(OC1=O)C(=O)N(CCCCCCCN1C(=O)C3(CC(=C)C(=O)O3)c3ccccc31)c1ccccc12` (stereo not given), the growth in the experiment with HCT-15 colon is -19.6% (active); in the experiment on HT29 colon it was -17.4% (active); in the experiment on SNB-19 CNS, 67.9%; with U251 CNS, 36.5%; in the experiment with PC-3 prostate it was 45.7%; in the experiment on SK-MEL-5 melanoma it was 61.3%. In addition, the results for the growth in the experiment on UACC-62 melanoma, in the experiment with LOX IMVI melanoma and in the experiment on SK-MEL-28 melanoma were 34.9%, -82.5% (active) and 9.63% (active), respectively.

As to `CCN(CC)CCCC(C)Nc1ccnc2c(OC)cccc12` (stereo not given), the growth in the experiment with HCT-15 colon was 120%; with HT29 colon, 107%; in the experiment with SNB-19 CNS, 113%; with U251 CNS it was 102%; with PC-3 prostate it was 104%; in the experiment with SK-MEL-5 melanoma, 111%. Further, the growth in the experiment on UACC-62 melanoma is 114%; with LOX IMVI melanoma, 107%; in the experiment with SK-MEL-28 melanoma, 119%.

As for `CC1=CC(=O)CC(C)(C)[C@@]1(O)/C=C/[C@@H](C)O`, the growth in the experiment with HCT-15 colon was 89.4%; in the experiment with HT29 colon, 112%; in the experiment with SNB-19 CNS, 97.7%; with U251 CNS, 90.8%; with SK-MEL-5 melanoma it was 97.4%; with UACC-62 melanoma, 99.7%. Further, the growth is 93.7% in the experiment on LOX IMVI melanoma and 108% in the experiment with SK-MEL-28 melanoma.

Regarding `COc1ccc(-c2cn3c(-c4ccc(OC)cc4)cnc3c(Oc3ccc4c(C)cc(=O)oc4c3)n2)cc1`, the growth is 63.4% in the experiment on HCT-15 colon; 14.3% in the experiment on SNB-75 CNS; 22.6% in the experiment with U251 CNS; 28.6% in the experiment with SK-MEL-5 melanoma; 50.1% in the experiment on UACC-62 melanoma; 8.02% (active) in the experiment on LOX IMVI melanoma. In the experiment with SK-MEL-28 melanoma, the growth is -17.4% (active).

`O=C(CN1CCN(c2cc3c(cc2F)c(=O)c(C(=O)O)cn3C2CC2)CC1)Nc1cc(=O)[nH]c(=O)[nH]1`: the growth in the experiment on HCT-15 colon was 96.1%; with SNB-19 CNS, 97.4%; in the experiment with U251 CNS, 106%; in the experiment with PC-3 prostate, 99%; in the experiment on SK-MEL-5 melanoma, 98.9%; in the experiment on UACC-62 melanoma, 96%. Besides, the growth with LOX IMVI melanoma and in the experiment on SK-MEL-28 melanoma was 101% in each case.

As for `O=C(O)c1ccc2c(c1Sc1ccccc1)C(=O)c1ccccc1C2=O`, the growth is 109% in the experiment with HCT-15 colon; 78.1% in the experiment on SNB-75 CNS; 103% with U251 CNS; 88.3% in the experiment with PC-3 prostate; 93.6% in the experiment on SK-MEL-5 melanoma; 87.5% in the experiment with UACC-62 melanoma. In addition, the growth in the experiment on LOX IMVI melanoma was 89.5%; with SK-MEL-28 melanoma, 139%.

As for `COc1cc2c(c(OC)c1OC)-c1ccc(N=NC(N)=S)c(=O)cc1[C@@H](NC(C)=O)CC2`, the growth in the experiment on HCT-15 colon was 76.4%; with SNB-19 CNS it was 27.9%; in the experiment with U251 CNS, 9.3% (active); in the experiment with PC-3 prostate it was 57.3%; with SK-MEL-5 melanoma it was -33.2% (active); in the experiment with UACC-62 melanoma, 17.2%. The growth is 13.5% in the experiment on LOX IMVI melanoma and 53.6% in the experiment with SK-MEL-28 melanoma.

As for `C/C(Cc1ccc(Cl)cc1)=C(\c1ccc(OCCN2CCCCCC2)cc1)c1ccc(OC(=O)C2CCCCC2)cc1`, the growth is 39% with HCT-15 colon; 77.6% in the experiment with SNB-19 CNS; 45% with U251 CNS; 51.5% with PC-3 prostate; 83.5% in the experiment on SK-MEL-5 melanoma; 68.1% with UACC-62 melanoma. Further, the growth in the experiment with LOX IMVI melanoma was 65.8%; in the experiment with SK-MEL-28 melanoma, 61.2%.

For the compound `CC/C=C\C[C@H](O)C/C=C1/C(=O)C=C[C@@H]1C/C=C\CCCC(=O)OC(C)C`, the growth is -33.5% (active) with HCT-15 colon; 46% in the experiment with SNB-75 CNS; 9.75% (active) with SNB-19 CNS; -89.8% (active) with U251 CNS; -0.368% (active) in the experiment on PC-3 prostate; -94.7% (active) with SK-MEL-5 melanoma. Also, the growth was -41.7% (active) in the experiment on UACC-62 melanoma, -82.3% (active) in the experiment with LOX IMVI melanoma and -41.3% (active) with SK-MEL-28 melanoma.

With `CCOC(=O)c1c2c(n3ccc(NC(=O)CCN4CCCCC4)cc13)C(=O)c1ncccc1C2=O`, the growth in the experiment with HCT-15 colon was -62.9% (active); in the experiment with SNB-75 CNS it was 23.9%; in the experiment on SNB-19 CNS, -42.7% (active); in the experiment with U251 CNS, -86.3% (active); with PC-3 prostate it was 47.3%; in the experiment on SK-MEL-5 melanoma it was -83.6% (active). Besides, the growth with UACC-62 melanoma is -50.6% (active); in the experiment with LOX IMVI melanoma it was -63.9% (active); in the experiment on SK-MEL-28 melanoma, -64.7% (active).

Consider `Cc1cc(=O)oc2cc(Oc3nc(-c4cccs4)cn4c(-c5cccs5)cnc34)ccc12`, for which the growth was 72.9% in the experiment on HCT-15 colon; 35.6% in the experiment with SNB-75 CNS; 47.5% in the experiment with U251 CNS; 53% in the experiment on PC-3 prostate; 42.5% in the experiment with SK-MEL-5 melanoma; 71.1% in the experiment on UACC-62 melanoma. Also, the values for the growth in the experiment on LOX IMVI melanoma and with SK-MEL-28 melanoma were 38.4% and 23.9%, respectively.

As for `CCOC(=O)c1nc(Nc2cc(C)[nH]n2)c2ccccc2n1`, the growth in the experiment on HCT-15 colon was 73.4%; in the experiment with SNB-75 CNS, 16.9%; with SNB-19 CNS it was 115%; with PC-3 prostate, 93.3%; with SK-MEL-5 melanoma it was 105%; in the experiment on UACC-62 melanoma, 91.1%. Besides, the results for the growth in the experiment with LOX IMVI melanoma and in the experiment on SK-MEL-28 melanoma were 97.2% and 93.2%, respectively.
